Data reported in PubChem BioAssay (Tox21).
Records with an inconclusive call do not appear. The source made the active and inactive calls. Unless noted, the call rests on the fitted dose curve; in most records, active means well fitted curve in the direction sought with a large enough effect in the repeat runs; inconclusive means weak or mixed curves; inactive means no such curve, though single readings can be large; an effect the other way counts as inactive or inconclusive.

Tests used:
[1] = qHTS assay for identifying genotoxic compounds that show differential cytotoxicity against isogenic chicken DT40 cell lines with known DNA damage response pathways - wild type cell line (AID 743012); details: DT40 wild type chicken cells viability, CellTiter-Glo, 40 h; series mostly up to 68.4 µM; further: nearly all actives have a fitted effect of over 60% in size; further: potency means the concentration at half of the fitted maximal effect
Summary of the method: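 Wild-type DT40 cells (300/well) exposed to compounds for 40 hours at 37 C/5% CO2. Viability read by CellTiter-Glo luminescence after 30 min at room temperature.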

[2] = qHTS assay for identifying genotoxic compounds that show differential cytotoxicity against isogenic chicken DT40 cell lines with known DNA damage response pathways - Rev3 mutant cell line (AID 743014); details: chicken DT40 Rev3-/- viability, CellTiter-Glo, 40 h; series mostly up to 68.4 µM; further: nearly all actives have a fitted effect of over 55% in size; further: potency means the concentration at half of the fitted maximal effect
[3] = qHTS assay for identifying genotoxic compounds that show differential cytotoxicity against isogenic chicken DT40 cell lines with known DNA damage response pathways - Rad54/Ku70 mutant cell line (AID 743015); details: DT40 Rad54/Ku70 mutant viability, CellTiter-Glo, 40 h; series mostly up to 66.8 µM; further: nearly all actives have a fitted effect of over 60% in size; further: potency means the concentration at half of the fitted maximal effect
[4] = qHTS assay to identify small molecule antagonists of the androgen receptor (AR) signaling pathway - cell viability counter screen (AID 743033; further: nearly all actives have a fitted effect of over 45% in size); details: AR-bla HEK293 viability, CellTiter-Glo luminescence, 16 h; series mostly up to 58.5 µM
[5] = qHTS assay to identify small molecule antagonists of the androgen receptor (AR) signaling pathway using the MDA cell line - cell viability counter screen (AID 743041; further: nearly all actives have a fitted effect of over 45% in size); details: MDA-kb2 viability, CellTiter-Fluor, 16 h, cells co-treated with R1881 androgen agonist; series mostly up to 70.3 µM
Summary of the method: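 Same-well cytotoxicity was assessed by CellTiter-Fluor in MDA-kb2 AR-luc cells after 16 h of compound treatment under R1881 agonism.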

[6] = qHTS assay to identify small molecule antagonists of the thyroid receptor (TR) signaling pathway - cell viability counter screen (AID 743064); details: GH3.TRE-Luc viability, CellTiter-Fluor, 24 h; series mostly up to 70.3 µM; further: nearly all actives have a fitted effect of over 50% in size; further: potency means the concentration at half of the fitted maximal effect
Summary of the method: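 GH3.TRE-Luc rat pituitary cells carrying a TRE-luciferase reporter were treated with compound plus 1 nM T3 (final) for 23.5 h at 37 °C. Viability was then read in the same wells by CellTiter-Fluor fluorescence after a further 30 min.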

[7] = qHTS assay to identify small molecule antagonists of the thyroid receptor (TR) signaling pathway (AID 743065); details: GH3.TRE-Luc, T3-stimulated luciferase inhibition, 23.5 h; series mostly up to 70.3 µM; further: nearly all actives have a fitted effect of over 55% in size; further: potency means the concentration at half of the fitted maximal effect
Summary of the method: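 GH3.TRE-Luc rat pituitary cells (two TREs driving luciferase) were dosed with compound, then stimulated with 1 nM T3 (final) for 23.5 h at 37 C. ONE-Glo luminescence was the read-out, with CellTiter-Fluor fluorescence as the cytotoxicity counter-screen.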

[8] = qHTS assay to identify small molecule antagonists of the estrogen receptor alpha (ER-alpha) signaling pathway - cell viability counter screen (AID 743074; calls by dose curve;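 further: HEK293 cells carrying ER-alpha-UAS-bla reporter stimulated with 17beta-estradiol; nearly all actives have a fitted effect of over 45% in size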); details: ERalpha-bla HEK293 viability, CellTiter-Glo luminescence, 18 h; series mostly up to 69.4 µM
[9] = qHTS assay to identify small molecule antagonists of the estrogen receptor alpha (ER-alpha) signaling pathway using the BG1 cell line - cell viability counter screen (AID 743081); details: BG1Luc4E2 viability, CellTiter-Fluor, 22 h; series mostly up to 70.3 µM;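 further: compound given together with 17beta-estradiol as the ER stimulus; nearly all actives have a fitted effect of over 45% in size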
Aromatase (Homo sapiens) = Aromatase (Homo sapiens) (UniProt P11511); assay: qHTS assay to identify aromatase inhibitors (AID 743083); details: MCF-7 aro ERE, testosterone-driven ERE luciferase, 24 h; series mostly up to 70.3 µM; further: nearly all actives have a fitted effect of over 55% in size
[10] = qHTS assay to identify aromatase inhibitors - cell viability counter screen (AID 743084); details: MCF-7 aro ERE viability, CellTiter-Fluor, 24 h; series mostly up to 70.3 µM;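 further: cells stimulated with testosterone during compound exposure; nearly all actives have a fitted effect of over 55% in size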
[11] = tested on: thyroid hormone receptor (rat, GH3 cells); assay: qHTS assay to identify small molecule agonists of the thyroid receptor (TR) signaling pathway (AID 743066; calls by dose curve); details: GH3.TRE-Luc cells, TR agonist luciferase, 24 h; series mostly up to 83.9 µM
[12] = biological target: Estrogen receptor (Homo sapiens) (UniProt P03372); assay: qHTS assay to identify small molecule antagonists of the estrogen receptor alpha (ER-alpha) signaling pathway (AID 743069; active means well fitted curve in the direction sought with a large enough effect in the signal ratio in the repeat runs, not every such curve was filed as active; the % refers to the signal ratio); details: HEK293 ER-alpha-UAS-bla, beta-lactamase ratio, antagonist mode; series mostly up to 69.4 µM
Summary of the method: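 Reporter cells (ER-alpha-bla, HEK293 background) are conditioned overnight in stripped-serum medium (2% charcoal-stripped FBS). Compound and 17beta-estradiol exposure runs 18 hr at 37C, 5% CO2.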

[13] = biological target: Estrogen receptor (Homo sapiens) (UniProt P03372); assay: qHTS assay to identify small molecule agonists of the estrogen receptor alpha (ER-alpha) signaling pathway (AID 743075; calls by dose curve); details: HEK293 ER-alpha-UAS-bla, beta-lactamase FRET ratio, 18 h; series mostly up to 70.1 µM
[14] = biological target: Estrogen receptor (Homo sapiens) (UniProt P03372); assay: qHTS assay to identify small molecule agonists of the estrogen receptor alpha (ER-alpha) signaling pathway using the BG1 cell line (AID 743079); details: BG1Luc4E2 cells, ERE-luciferase agonist, 22 h; series mostly up to 70.3 µM; further: nearly all actives have a fitted effect of over 20% in size
[15] = qHTS assay to identify small molecule antagonists of the estrogen receptor alpha (ER-alpha) signaling pathway using the BG1 cell line (AID 743080; calls by dose curve; further: nearly all actives have a fitted effect of over 25% in size); details: BG1Luc4E2 ERE-luciferase antagonist mode, luminescence; series mostly up to 70.3 µM
Summary of the method: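 Antagonist mode: compounds in DMSO were pinned onto BG1-Luc-4E2 cells alongside 17beta-estradiol agonist, incubated 21.5 h, and ERE-driven luciferase measured with ONE-Glo. Cytotoxicity was multiplexed using CellTiter-Fluor fluorescence.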

[16] = biological target: Androgen receptor (Homo sapiens) (UniProt P10275); assay: qHTS assay to identify small molecule antagonists of the androgen receptor (AR) signaling pathway (AID 743035; active means well fitted inhibition curve with a large enough effect in the signal ratio in the repeat runs, not every such curve was filed as active; the % refers to the signal ratio); details: HEK293 AR-UAS-bla, R1881-stimulated, beta-lactamase FRET, 16 h; series mostly up to 58.5 µM
Summary of the method: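 HEK293 cells stably carrying UAS-beta-lactamase reporter, 2,000/well, given compounds plus R1881 agonist and incubated 16 h at 37C. LiveBLAzer B/G FRET substrate then added for 2 h at room temperature before fluorescence reading.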

[17] = biological target: Androgen receptor (Homo sapiens) (UniProt P10275); assay: qHTS assay to identify small molecule agonists of the androgen receptor (AR) signaling pathway (AID 743036; active means well fitted activation curve with a large enough effect in the signal ratio in the repeat runs, with a control signal flat, not every such curve was filed as active; the % refers to the signal ratio); details: HEK293 AR-UAS-bla GripTite, beta-lactamase FRET ratio, 16 h; series mostly up to 62.4 µM
Summary of the method: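 HEK293 cells stably carrying a UAS-driven beta-lactamase reporter (GeneBLAzer AR-UAS-bla-GripTite) were plated at 2,000 cells/well, rested 4 h at 37C, then exposed to compounds in DMSO for 16 h. LiveBLAzer B/G FRET substrate was added for 2 h at room temperature; fluorescence read.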

[18] = biological target: Androgen receptor (Homo sapiens) (UniProt P10275); assay: qHTS assay to identify small molecule antagonists of the androgen receptor (AR) signaling pathway using the MDA cell line (AID 743042; further: nearly all actives have a fitted effect of over 55% in size); details: MDA-kb2 AR-luc, MMTV luciferase, R1881 antagonist, 16 h; series mostly up to 70.3 µM
Summary of the method: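 MDA-kb2 breast carcinoma cells carrying MMTV-luciferase (AR/GR responsive) were co-treated with compounds and the agonist R1881 for 16 h at 37C. Inhibition read as ONE-Glo luminescence; CellTiter-Fluor fluorescence measured in parallel for cytotoxicity.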
On the % scale 0 is the no-effect control and ±100 the full control effect.

Chain of Aromatase (Homo sapiens) (P11511 whole entry, looked up): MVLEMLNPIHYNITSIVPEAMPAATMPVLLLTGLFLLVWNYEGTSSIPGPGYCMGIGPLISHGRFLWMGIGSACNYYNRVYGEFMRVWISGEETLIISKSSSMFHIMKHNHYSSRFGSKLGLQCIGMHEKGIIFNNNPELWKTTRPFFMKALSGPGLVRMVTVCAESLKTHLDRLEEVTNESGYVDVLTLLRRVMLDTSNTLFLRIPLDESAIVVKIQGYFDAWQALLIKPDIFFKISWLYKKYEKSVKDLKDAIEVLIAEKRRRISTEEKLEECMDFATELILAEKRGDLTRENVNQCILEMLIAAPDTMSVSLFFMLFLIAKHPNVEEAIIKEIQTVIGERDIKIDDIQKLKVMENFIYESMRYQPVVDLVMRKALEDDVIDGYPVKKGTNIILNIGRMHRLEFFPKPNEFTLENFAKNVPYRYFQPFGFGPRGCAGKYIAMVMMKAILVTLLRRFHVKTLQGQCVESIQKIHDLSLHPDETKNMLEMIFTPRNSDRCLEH
Chain of Estrogen receptor (Homo sapiens) (P03372 whole entry, looked up): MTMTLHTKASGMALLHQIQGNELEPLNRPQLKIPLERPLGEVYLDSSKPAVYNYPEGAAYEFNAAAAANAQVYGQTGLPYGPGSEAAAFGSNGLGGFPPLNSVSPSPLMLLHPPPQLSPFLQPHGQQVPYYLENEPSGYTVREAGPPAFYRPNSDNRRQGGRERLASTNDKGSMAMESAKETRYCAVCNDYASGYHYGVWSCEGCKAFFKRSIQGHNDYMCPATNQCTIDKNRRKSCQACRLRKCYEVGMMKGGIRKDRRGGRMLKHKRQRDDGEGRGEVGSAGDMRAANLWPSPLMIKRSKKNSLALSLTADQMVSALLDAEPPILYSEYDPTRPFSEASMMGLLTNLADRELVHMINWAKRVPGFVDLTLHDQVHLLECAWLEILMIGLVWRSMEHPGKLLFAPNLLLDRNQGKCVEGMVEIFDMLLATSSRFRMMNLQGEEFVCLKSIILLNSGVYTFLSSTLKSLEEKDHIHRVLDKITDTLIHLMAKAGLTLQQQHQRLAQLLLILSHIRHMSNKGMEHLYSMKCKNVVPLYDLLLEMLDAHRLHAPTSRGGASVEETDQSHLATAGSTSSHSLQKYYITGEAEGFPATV
Chain of Androgen receptor (Homo sapiens) (P10275 whole entry, looked up): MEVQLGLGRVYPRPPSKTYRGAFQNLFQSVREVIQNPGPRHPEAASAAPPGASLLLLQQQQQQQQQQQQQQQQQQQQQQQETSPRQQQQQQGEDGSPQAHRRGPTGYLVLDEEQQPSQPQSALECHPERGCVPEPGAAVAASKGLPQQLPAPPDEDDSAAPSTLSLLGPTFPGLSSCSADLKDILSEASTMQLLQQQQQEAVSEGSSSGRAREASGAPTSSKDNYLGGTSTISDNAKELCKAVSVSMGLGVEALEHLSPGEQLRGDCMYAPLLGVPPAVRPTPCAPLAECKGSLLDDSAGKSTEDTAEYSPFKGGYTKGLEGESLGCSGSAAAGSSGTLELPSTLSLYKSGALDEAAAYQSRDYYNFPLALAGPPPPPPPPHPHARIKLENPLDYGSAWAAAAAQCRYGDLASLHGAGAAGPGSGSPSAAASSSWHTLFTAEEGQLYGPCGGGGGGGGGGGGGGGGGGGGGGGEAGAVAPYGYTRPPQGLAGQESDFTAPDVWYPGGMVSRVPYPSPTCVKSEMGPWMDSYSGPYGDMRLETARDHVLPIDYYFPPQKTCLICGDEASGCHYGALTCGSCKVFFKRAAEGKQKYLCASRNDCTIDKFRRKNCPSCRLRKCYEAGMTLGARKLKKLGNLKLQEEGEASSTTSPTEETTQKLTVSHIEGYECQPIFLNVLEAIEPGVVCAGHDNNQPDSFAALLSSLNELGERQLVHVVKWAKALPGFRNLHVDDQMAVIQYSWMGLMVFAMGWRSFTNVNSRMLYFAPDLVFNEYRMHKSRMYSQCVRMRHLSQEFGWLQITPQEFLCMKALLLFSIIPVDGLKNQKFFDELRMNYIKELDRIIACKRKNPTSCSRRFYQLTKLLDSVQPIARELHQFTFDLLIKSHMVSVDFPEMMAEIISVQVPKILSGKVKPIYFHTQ

Cc1ccc2c(c1)c1c3n2CCNC3CCC1 (centres undefined)
active: Potency [1] 11.9 µM | Potency [2] 11.9 µM | Potency [3] 16.8 µM | Potency [6] 11.9 µM | Potency [7] 23.7 µM
inactive: outcome [4] | outcome [5] | Potency [8] | outcome [9] | outcome (Aromatase (Homo sapiens)) | Potency [10]

O=C(O)Cc1cccc(-c2cc(CCCCCCc3ccc(O[C@H]4O[C@H](CO)[C@@H](O)[C@H](O)[C@@H]4O)c(-c4cccc(CC(=O)O)c4)c3)ccc2O[C@H]2O[C@H](CO)[C@@H](O)[C@H](O)[C@@H]2O)c1
inactive: Potency [2] | Potency [3] | outcome [5] | Potency [7] | Potency [11] | outcome [9] | outcome (Aromatase (Homo sapiens)) | Potency [10]

C1CCN2C[C@@H]3C[C@@H](CN4CCCC[C@@H]34)[C@H]2C1
inactive: Potency [1] | Potency [3] | outcome [4] | outcome [5] | Potency [6] | Potency [11] | Potency [8] | outcome (Aromatase (Homo sapiens)) | Potency [10]

CC(C)CCCC(C)CC=O (centres undefined)
inactive: Potency [1] | Potency [2] | Potency [3] | outcome [4] | outcome [5] | Potency [6] | Potency [11] | Potency [12] | Potency [8] | Potency [13] | Potency [14] | outcome [15] | outcome [9] | outcome (Aromatase (Homo sapiens)) | Potency [10]

CNCc1ccccc1
inactive: Potency [1] | Potency [2] | Potency [3] | outcome [4] | outcome [5] | Potency [6] | Potency [7] | Potency [11] | Potency [8] | outcome [9] | outcome (Aromatase (Homo sapiens)) | Potency [10]

CC(C)SCc1ccco1
inactive: Potency [2] | Potency [3] | outcome [4] | outcome [5] | Potency [7] | Potency [11] | Potency [12] | Potency [8] | Potency [13] | Potency [14] | outcome [15] | outcome [9] | outcome (Aromatase (Homo sapiens)) | Potency [10]

CC(=O)Nc1ncc([N+](=O)[O-])s1
inactive: Potency [1] | Potency [2] | Potency [3] | outcome [4] | outcome [5] | Potency [6] | Potency [11] | Potency [12] | Potency [8] | Potency [13] | Potency [14] | outcome [15] | outcome [9] | outcome (Aromatase (Homo sapiens)) | Potency [10]

CCOC(=O)CC(CC(=O)OCC)(OC(C)=O)C(=O)OCC
inactive: Potency [2] | Potency [3] | outcome [4] | outcome [5] | Potency [6] | Potency [7] | Potency [11] | Potency [8] | outcome [9] | outcome (Aromatase (Homo sapiens)) | Potency [10]

Cc1cc(O)c2c(c1)C(=O)c1cccc(O)c1C2=O
inactive: outcome [4] | outcome [5] | Potency [6] | Potency [7] | Potency [11] | Potency [12] | Potency [8] | Potency [13] | Potency [14] | outcome (Aromatase (Homo sapiens)) | Potency [10]
active: Potency [3] 26.7 µM

COCCOCCOCCOC
inactive: Potency [1] | Potency [2] | outcome [4] | outcome [5] | Potency [6] | Potency [7] | Potency [11] | Potency [8] | outcome [9] | outcome (Aromatase (Homo sapiens)) | Potency [10]

CC(C)COC(=O)CCCCC(=O)OCC(C)C
inactive: Potency [1] | outcome [4] | outcome [5] | Potency [6] | Potency [11] | Potency [8] | outcome [9] | outcome (Aromatase (Homo sapiens)) | Potency [10]

C=CCCCCCCCCCCC
inactive: activity, negative = cytotoxicity [2] 4.5% [at 8.53 µM] | activity change, negative = cytotoxicity [3] -12.6% [at 8.55 µM] | activity change, negative = cytotoxicity [4] -0.32% [at 7.04 µM] | activity change, negative = inhibition [16] -3.92% [at 7.04 µM] | activation [17] -0.154% [at 6.9 µM] | viability change, negative = cytotoxic [5] -1.53% [at 8.47 µM] | activity change, negative = inhibition [18] 17.6% [at 8.47 µM] | activity change, negative = cytotoxic [6] -6.91% [at 8.44 µM] | activity, negative = inhibition [7] 8.56% [at 8.44 µM] | activation [11] -1.31% [at 8.08 µM] | activity, negative = inhibition [12] -5.51% [at 6.71 µM] | activation [13] -3.33% [at 6.71 µM] | activation [14] -5.04% [at 8.47 µM] | activity change, negative = inhibition [15] -1.81% [at 8.47 µM] | activity change, negative = cytotoxicity [9] 2.93% [at 8.47 µM] | activity, negative = inhibition (Aromatase (Homo sapiens)) 6.54% [at 8.47 µM] | activity change, negative = cytotoxicity [10] 2.95% [at 8.47 µM]
